Drawing on PubChem BioAssay (NCI), this text covers growth for nine compounds.

Molecules are shown by their SMILES. This is part of a sample that, as a whole, favours compounds with a hit. Of some 83,000 tested, about 20% had one in any assay.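 Growth was measured after 48 h exposure to one concentration of compound in 96-well plates. Values under 10 count as active.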 Unmarked numbers belong to inactive results. The source made the active and inactive calls.

Among the test systems are NCI-H23 lung; NCI-H226 lung; NCI-H322M lung; HOP-62 NSCLC; NCI-H460 lung; HOP-92 NSCLC; NCI-H522 lung; A549/ATCC NSCLC; 786-0 renal; COLO 205 colon; DU-145 prostate; K-562 leukemia; MALME-3M melanoma; MDA-MB-231 breast; RXF 393 renal; SF-268 CNS; SF-295 CNS; SF-539 CNS; UACC-257 melanoma; M14 melanoma.
Holding throughout (assay): NCI-60 one-dose screen, 48 h (100 = growth as untreated, 0 = no growth, -100 = all killed)
Settings in all cases: 10 µM

As for `C#C[C@H]1CCCCCC1O` (stereo partly specified), the growth in the test with NCI-H23 lung was 95.7%; in the test with NCI-H226 lung, 96.5%; in the test on NCI-H322M lung, 104%; in the test with HOP-62 NSCLC it was 105%; in the test with NCI-H460 lung it was 106%; in the test on HOP-92 NSCLC it was 87%. Moreover, the growth is 94.8% in the test on NCI-H522 lung; 105% with A549/ATCC NSCLC; 103% with 786-0 renal; 111% with COLO 205 colon; 110% in the test with DU-145 prostate; 101% in the test with K-562 leukemia. Also, the growth in the test on MALME-3M melanoma is 104%; with MDA-MB-231 breast, 102%; with RXF 393 renal, 103%; in the test on SF-268 CNS it was 105%; with SF-295 CNS, 108%; with SF-539 CNS it was 106%. Besides, the growth in the test with UACC-257 melanoma and with M14 melanoma was 107% each time.

For the compound `CC(=O)CC(=O)N(C)C`, the growth with NCI-H23 lung is 102%; in the test with NCI-H226 lung it was 94.5%; in the test on NCI-H322M lung, 101%; in the test with HOP-62 NSCLC, 98.8%; in the test on NCI-H460 lung, 104%; in the test on HOP-92 NSCLC it was 81.8%. The growth in the test with NCI-H522 lung was 88.5%; with A549/ATCC NSCLC, 101%; in the test on 786-0 renal, 97.8%; in the test on COLO 205 colon it was 115%; in the test on DU-145 prostate it was 104%; with K-562 leukemia, 101%. In addition, the growth in the test on MALME-3M melanoma is 98.7%; in the test with RXF 393 renal, 110%; in the test with SF-268 CNS, 101%; in the test on SF-295 CNS it was 95.8%; in the test with SF-539 CNS it was 97.6%; in the test with UACC-257 melanoma it was 99.3%. Further, the growth in the test on M14 melanoma was 107%.

`Oc1ccc(N=Nc2ccc(Br)cc2)c(O)c1`: the growth was 19.6% in the test with NCI-H23 lung; 83.6% in the test on NCI-H226 lung; 67% with NCI-H322M lung; 27.5% in the test on HOP-62 NSCLC; 8.13% (active) in the test on NCI-H460 lung; 64.3% in the test with HOP-92 NSCLC. The growth in the test on NCI-H522 lung was -32.1% (active); in the test on A549/ATCC NSCLC, 12.5%; with 786-0 renal, 15.6%; with COLO 205 colon, 129%; with DU-145 prostate, -11.8% (active); in the test with K-562 leukemia, 6.18% (active). The growth is 36.2% in the test with MALME-3M melanoma; 41.9% in the test with MDA-MB-231 breast; -58.3% (active) with RXF 393 renal; 30.8% with SF-268 CNS; 15.4% with SF-295 CNS; -18.6% (active) in the test with SF-539 CNS. Besides, the growth in the test with UACC-257 melanoma was 20.6%; in the test on M14 melanoma it was -19.2% (active).

As to `Cc1cc(C)c(N)c(S(=O)(=O)O)c1`, the growth in the test on NCI-H23 lung was 92%; in the test with NCI-H226 lung, 96.4%; with NCI-H322M lung, 108%; with HOP-62 NSCLC, 91.8%; in the test on NCI-H460 lung, 102%; in the test with HOP-92 NSCLC it was 99%. In addition, the growth was 97% in the test on NCI-H522 lung; 114% in the test with A549/ATCC NSCLC; 97.2% with 786-0 renal; 129% in the test with DU-145 prostate; 113% in the test with K-562 leukemia; 104% with MALME-3M melanoma. Further, the growth in the test with MDA-MB-231 breast was 97.8%; in the test with RXF 393 renal, 133%; with SF-268 CNS, 115%; with SF-295 CNS, 104%; in the test on SF-539 CNS, 84.4%; in the test with UACC-257 melanoma it was 122%.

Consider `Cc1ccc(/C=C2\SC(=S)N(c3ccc(F)cc3)C2=O)o1`, for which the growth in the test with NCI-H23 lung was 88.3%; in the test on NCI-H226 lung it was 72.4%; with NCI-H322M lung, 90.2%; with HOP-62 NSCLC, 83.1%; in the test with NCI-H460 lung it was 33.7%; in the test on HOP-92 NSCLC it was 87.6%. For the same compound, the growth in the test on NCI-H522 lung was 70.6%; with A549/ATCC NSCLC, 87.5%; with 786-0 renal, 40.2%; with COLO 205 colon, 92.4%; in the test with DU-145 prostate it was 95.5%; with K-562 leukemia it was 77.8%. The growth in the test with MALME-3M melanoma is 77%; in the test on RXF 393 renal it was 75%; in the test with SF-295 CNS it was 73%; in the test on SF-539 CNS, 73.9%; in the test with UACC-257 melanoma, 102%; with M14 melanoma it was 87.5%.

For `CCCCNC(=O)C(=O)NCCCC`, the growth is 105% in the test with NCI-H23 lung; 106% in the test on NCI-H226 lung; 104% in the test on NCI-H322M lung; 108% with HOP-62 NSCLC; 115% in the test with NCI-H460 lung; 104% in the test on HOP-92 NSCLC. The growth in the test with NCI-H522 lung is 112%; with A549/ATCC NSCLC, 111%; in the test with 786-0 renal it was 101%; with COLO 205 colon it was 117%; in the test on DU-145 prostate, 103%; in the test on K-562 leukemia, 108%. Besides, the growth in the test on MALME-3M melanoma is 95.4%; in the test on RXF 393 renal, 107%; with SF-268 CNS, 97.9%; in the test on SF-295 CNS, 102%; in the test on SF-539 CNS it was 101%; in the test with UACC-257 melanoma it was 105%. Moreover, the growth in the test on M14 melanoma is 104%.

Consider `CCCC(=O)Nc1ccc2c(c1)CN1C(=O)c3ccccc3C1=N2`, for which the growth with NCI-H23 lung was 106%; in the test on NCI-H226 lung it was 100%; with NCI-H322M lung, 99.1%; in the test with HOP-62 NSCLC, 104%; with NCI-H460 lung it was 103%; with HOP-92 NSCLC, 95.3%. In addition, the growth with NCI-H522 lung was 106%; in the test on A549/ATCC NSCLC, 90%; in the test with 786-0 renal it was 99.2%; in the test with COLO 205 colon, 109%; in the test with DU-145 prostate, 101%; in the test with K-562 leukemia, 102%. The growth in the test with MDA-MB-231 breast was 103%; with RXF 393 renal it was 109%; with SF-268 CNS, 101%; with SF-295 CNS, 86.7%; in the test on SF-539 CNS, 89.6%; in the test with UACC-257 melanoma, 102%. Also, the growth in the test on M14 melanoma is 113%.

Turning to `CC1(O)OC(COc2ccc(Cl)cc2)COC1O` (stereo unspecified), the growth in the test on NCI-H23 lung is 102%; with NCI-H226 lung, 102%; in the test with NCI-H322M lung, 104%; with HOP-62 NSCLC it was 106%; with NCI-H460 lung, 106%; with HOP-92 NSCLC, 105%. The growth in the test on NCI-H522 lung is 104%; in the test with A549/ATCC NSCLC it was 106%; in the test with 786-0 renal it was 105%; in the test on COLO 205 colon, 126%; in the test on DU-145 prostate it was 108%; in the test with K-562 leukemia, 104%. For the same compound, the growth with MALME-3M melanoma is 99.2%; in the test with RXF 393 renal it was 107%; in the test with SF-268 CNS, 104%; with SF-295 CNS, 103%; in the test with SF-539 CNS, 97.3%; with UACC-257 melanoma it was 95.7%. For the same compound, the growth with M14 melanoma was 109%.

With `COc1ccc2c(c1)CCc1c-2n[nH]c1-c1[nH]nc2c1CCc1cc(OC)ccc1-2`, the growth is 75.4% in the test with NCI-H23 lung; 82.7% with NCI-H226 lung; 90.5% in the test with NCI-H322M lung; 66% in the test on HOP-62 NSCLC; 53.5% in the test with NCI-H460 lung; 84.6% in the test with HOP-92 NSCLC. In addition, the growth is 34% in the test with NCI-H522 lung; 79% with A549/ATCC NSCLC; 64.7% with 786-0 renal; 67.8% in the test with COLO 205 colon; 86.2% in the test on DU-145 prostate; 20.8% in the test on K-562 leukemia. The growth in the test on MALME-3M melanoma is 46.6%; with RXF 393 renal, 54.3%; in the test with SF-268 CNS it was 86.2%; in the test with SF-295 CNS, 29.6%; in the test with SF-539 CNS, 31.8%; in the test on UACC-257 melanoma, 82.5%. Besides, in the test on M14 melanoma, the growth is 36.1%.
